The results in this text go back to PubChem BioAssay.

The nature of experiment [1]: yeast TOR pathway RPL19A-GFP modulators, primary screen, cell-based, S. cerevisiae, multiplex flow cytometry (AID 1862; in the data active means percent of DMSO control GFP below about 86%;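 further: lower values mimic rapamycin by blocking the RPL19A rise seen in DMSO cells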). The note with it: S. cerevisiae RPL19A-GFP strain, flow cytometry fluorescence, 3 h; at 10 µM; stronger effect = lower value. Background: In flow cytometry, cells or beads pass a laser one at a time.
Experiment [2] is described as follows: modulators of CIT2-GFP expression in yeast, primary screen, S. cerevisiae, GFP fusion, multiplex flow cytometry (AID 1870;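 active means percent response above a set limit, the screen-wide mean plus 3 SD, cut at about 130% in these data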;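 further: barcoded CIT2-GFP strain pooled with four other GFP strains with rapamycin as positive control; median GFP fluorescence per well over plate mean of DMSO wells so 100% = DMSO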). To be noted: 3 h, at 10 µM, stronger effect = higher value.
Experiment [3] is described as follows: modulators of LAP4-GFP expression in yeast, primary screen, S. cerevisiae, multiplex flow cytometry (AID 1873;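 active means GFP signal, as percent of the solvent control, above the screen mean plus 3 SD, about 149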). To be noted: 3 h, at 10 µM, stronger effect = higher value.
A short description of experiment [4]: inhibitors of CD8+ T cell-vesicle binding, pilot screen, LFA-1/ICAM-1 modulator project, MLPCN validation set, flow cytometry (AID 2523;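 active means response below a set limit, under 55% cells CD8-positive and vesicle-bound, and CD8 cells' 90th-percentile brightness under 279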;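 on vesicle binding response: mean PE anti-B7-1 fluorescence of CD8+ cells relative to row control; 100% = QL9-loaded vesicles with DMSO vehicle in the same plate row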). To be noted: 2C mouse CD8+ T cells, at 7 µM, stronger effect = lower value; double positive events: measured here: CD8+/vesicle+ event percentage.
Experiment [5] deals with Integrin beta-1 (Homo sapiens) + Integrin alpha-4 (Homo sapiens) (UniProt P13612+P05556). In words: inhibition of HUTS-21 binding to VLA-4, pilot screen, VLA-4 allosteric modulator project, U937 cells, HUTS-21 mAb, flow cytometry, validation set (AID 2674;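 active means inhibition above 50%, about 3 SD of the validation set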;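 further: antibody binding induced by the VLA-4 ligand LDV present at three times its Kd; 0% = LDV ligand with antibody and no compound and 100% = antibody without LDV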). The note with it: HUTS-21 LIBS mAb binding, at 6.7 µM, stronger effect = higher value.
Chain of Integrin beta-1 (Homo sapiens) + Integrin alpha-4 (Homo sapiens) (P05556 whole entry, looked up): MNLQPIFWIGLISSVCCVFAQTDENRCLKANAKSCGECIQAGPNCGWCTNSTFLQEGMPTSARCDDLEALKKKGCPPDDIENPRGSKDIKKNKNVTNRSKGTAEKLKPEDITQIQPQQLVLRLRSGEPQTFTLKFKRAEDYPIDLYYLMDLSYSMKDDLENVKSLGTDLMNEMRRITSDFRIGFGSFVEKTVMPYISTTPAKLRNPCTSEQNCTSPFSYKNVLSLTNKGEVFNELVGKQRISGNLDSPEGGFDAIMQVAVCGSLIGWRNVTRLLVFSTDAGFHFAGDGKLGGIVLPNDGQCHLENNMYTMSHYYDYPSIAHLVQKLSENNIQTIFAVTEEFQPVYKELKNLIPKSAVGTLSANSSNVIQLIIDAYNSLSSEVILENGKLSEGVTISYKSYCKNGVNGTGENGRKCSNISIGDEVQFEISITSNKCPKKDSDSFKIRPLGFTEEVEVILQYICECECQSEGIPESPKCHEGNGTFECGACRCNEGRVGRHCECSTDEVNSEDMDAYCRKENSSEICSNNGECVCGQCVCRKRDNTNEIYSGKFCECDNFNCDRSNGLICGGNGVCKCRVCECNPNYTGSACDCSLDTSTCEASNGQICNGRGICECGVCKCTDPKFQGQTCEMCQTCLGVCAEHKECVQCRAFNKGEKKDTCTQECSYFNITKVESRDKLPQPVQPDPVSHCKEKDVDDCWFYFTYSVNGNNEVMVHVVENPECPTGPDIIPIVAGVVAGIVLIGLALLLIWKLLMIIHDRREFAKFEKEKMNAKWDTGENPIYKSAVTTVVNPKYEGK
Chain of Integrin beta-1 (Homo sapiens) + Integrin alpha-4 (Homo sapiens) (P13612 whole entry, looked up): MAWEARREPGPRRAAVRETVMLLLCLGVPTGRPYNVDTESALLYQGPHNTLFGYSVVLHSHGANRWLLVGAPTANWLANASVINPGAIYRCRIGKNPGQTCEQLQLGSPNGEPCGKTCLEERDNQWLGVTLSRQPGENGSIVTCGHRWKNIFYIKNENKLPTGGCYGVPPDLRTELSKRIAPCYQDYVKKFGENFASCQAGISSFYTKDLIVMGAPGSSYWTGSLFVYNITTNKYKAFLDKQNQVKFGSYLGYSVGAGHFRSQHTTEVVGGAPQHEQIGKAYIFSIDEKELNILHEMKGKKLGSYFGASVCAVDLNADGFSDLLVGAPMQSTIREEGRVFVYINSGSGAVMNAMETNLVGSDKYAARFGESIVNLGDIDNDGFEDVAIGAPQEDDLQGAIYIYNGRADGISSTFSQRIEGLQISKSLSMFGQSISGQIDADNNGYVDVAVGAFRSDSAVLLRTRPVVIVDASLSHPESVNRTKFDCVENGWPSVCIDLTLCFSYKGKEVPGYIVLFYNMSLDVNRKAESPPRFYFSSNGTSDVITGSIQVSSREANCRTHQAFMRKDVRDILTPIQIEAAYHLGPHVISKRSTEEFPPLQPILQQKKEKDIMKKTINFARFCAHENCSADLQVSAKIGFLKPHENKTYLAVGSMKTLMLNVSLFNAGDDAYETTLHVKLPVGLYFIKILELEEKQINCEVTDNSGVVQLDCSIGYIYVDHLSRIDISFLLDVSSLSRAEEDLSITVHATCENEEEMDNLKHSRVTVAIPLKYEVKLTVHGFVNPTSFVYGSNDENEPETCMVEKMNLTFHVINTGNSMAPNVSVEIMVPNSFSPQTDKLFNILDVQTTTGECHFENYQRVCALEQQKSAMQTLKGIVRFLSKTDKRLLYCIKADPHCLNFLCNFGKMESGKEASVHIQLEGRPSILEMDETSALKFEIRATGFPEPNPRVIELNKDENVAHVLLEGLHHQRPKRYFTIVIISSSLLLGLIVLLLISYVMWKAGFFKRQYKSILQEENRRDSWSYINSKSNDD
A short description of experiment [6]: superoxide lowering in aged yeast cells, pilot screen, validation compound set (AID 2706;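 active means superoxide response below 65% of plate, a cut near 3 SD across the whole screen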;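 further: yeast exposed to compound for one week at 30 degrees C before staining; 100% = mean of all compound wells on the same plate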). The note with it: S. cerevisiae aging, superoxide DHE fluorescence; at 10 µM; stronger effect = lower value.
Experiment [7] concerns the target Beta-adrenergic receptor kinase 1 (Homo sapiens) (UniProt P25098). The experiment in a line: GRK2 binders displacing RNA aptamer, biochemical, validation, human GRK2, bead flow cytometry (AID 488806;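 active means aptamer binding inhibition above 30%, about 3 SD of noise from non-fluorescent compounds; inactive means inhibition at or below 30%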). The note with it: bead-bound GRK2, FAM-aptamer displacement, at 10 µM, stronger effect = higher value.
In experiment [8] the target is Beta-2 adrenergic receptor (Homo sapiens) (UniProt P07550). In words: beta2AR agonists driving receptor internalization, pilot screen, cell-based, FAP fluorogen, flow cytometry, validation set (AID 504459;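 active means percent response above 42, roughly 3 SD of non-fluorescent test compounds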;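 further: agonist-driven loss of surface beta2AR via internalization measured by FAP dye flow cytometry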). The note with it: Am2.2-beta2AR cells, FAP surface receptor flow cytometry; at 10 µM; stronger effect = higher value.
Chain of Beta-2 adrenergic receptor (Homo sapiens) (P07550 whole entry, looked up): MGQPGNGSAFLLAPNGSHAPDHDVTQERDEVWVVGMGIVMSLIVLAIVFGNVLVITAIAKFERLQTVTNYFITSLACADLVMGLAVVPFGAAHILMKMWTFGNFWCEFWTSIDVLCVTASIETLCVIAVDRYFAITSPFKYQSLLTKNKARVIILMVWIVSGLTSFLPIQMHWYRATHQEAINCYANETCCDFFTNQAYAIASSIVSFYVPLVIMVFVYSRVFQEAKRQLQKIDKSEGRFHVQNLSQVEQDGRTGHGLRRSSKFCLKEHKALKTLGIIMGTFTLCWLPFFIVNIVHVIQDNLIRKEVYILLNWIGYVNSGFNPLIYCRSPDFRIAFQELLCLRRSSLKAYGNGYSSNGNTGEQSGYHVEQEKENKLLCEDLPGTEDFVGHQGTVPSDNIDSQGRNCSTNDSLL
The target of experiment [9] is AP-2 complex subunit beta (Homo sapiens) (UniProt P63010). In words: inhibitors of arrestin peptide binding to AP2, pilot screen, biochemical, validation set, GST-AP2 beads, flow cytometry (AID 504541;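 active means inhibition above 54%, about 3 SD of non-fluorescent compounds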;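 further: AP2 carries R879A mutation and is captured from E. coli lysate; bead-bound FITC arrestin peptide fluorescence measuring arrestin peptide binding to AP2; 0% = DMSO wells and 100% = excess unlabeled arrestin peptide control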). The note with it: FITC arrestin peptide, at 10 µM, stronger effect = higher value.
A short description of experiment [10]: yeast V-ATPase proton transport modulators, S. cerevisiae, pHLuorin, HTS validation (AID 504600; in the data active means response above about 15%;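 further: plate controls were DMSO for no effect and reference compound for full effect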). To be noted: S. cerevisiae pHLuorin cytosolic pH, at 10 µM, stronger effect = higher value.
Experiment [11] concerns anti-desmoglein-3 scFv antibody binding to human DSG3. The experiment in a line: inhibitors of anti-DSG3 scFv binding to DSG3, pilot screen, biochemical, validation compound set, bead-based, flow cytometry (AID 588368;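 active means binding below the plate cutoff, the plate median minus 3 SD, with a reading above zero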;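 further: signal is the median channel fluorescence of bead-bound GFP antibody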). To be noted: Protein G beads, DSG3-Fc, scFv-GFP binding, at 10 µM, stronger effect = lower value.
The target in experiment [12] is Botulinum neurotoxin type A (Clostridium botulinum) (UniProt P0DPI0). In words: BoNT/A light chain protease inhibitors, biochemical, multiplex microsphere flow cytometry, validation set (AID 588460). To be noted: at 10 µM, stronger effect = higher value.
Chain of Botulinum neurotoxin type A (Clostridium botulinum) (P0DPI0 whole entry, looked up): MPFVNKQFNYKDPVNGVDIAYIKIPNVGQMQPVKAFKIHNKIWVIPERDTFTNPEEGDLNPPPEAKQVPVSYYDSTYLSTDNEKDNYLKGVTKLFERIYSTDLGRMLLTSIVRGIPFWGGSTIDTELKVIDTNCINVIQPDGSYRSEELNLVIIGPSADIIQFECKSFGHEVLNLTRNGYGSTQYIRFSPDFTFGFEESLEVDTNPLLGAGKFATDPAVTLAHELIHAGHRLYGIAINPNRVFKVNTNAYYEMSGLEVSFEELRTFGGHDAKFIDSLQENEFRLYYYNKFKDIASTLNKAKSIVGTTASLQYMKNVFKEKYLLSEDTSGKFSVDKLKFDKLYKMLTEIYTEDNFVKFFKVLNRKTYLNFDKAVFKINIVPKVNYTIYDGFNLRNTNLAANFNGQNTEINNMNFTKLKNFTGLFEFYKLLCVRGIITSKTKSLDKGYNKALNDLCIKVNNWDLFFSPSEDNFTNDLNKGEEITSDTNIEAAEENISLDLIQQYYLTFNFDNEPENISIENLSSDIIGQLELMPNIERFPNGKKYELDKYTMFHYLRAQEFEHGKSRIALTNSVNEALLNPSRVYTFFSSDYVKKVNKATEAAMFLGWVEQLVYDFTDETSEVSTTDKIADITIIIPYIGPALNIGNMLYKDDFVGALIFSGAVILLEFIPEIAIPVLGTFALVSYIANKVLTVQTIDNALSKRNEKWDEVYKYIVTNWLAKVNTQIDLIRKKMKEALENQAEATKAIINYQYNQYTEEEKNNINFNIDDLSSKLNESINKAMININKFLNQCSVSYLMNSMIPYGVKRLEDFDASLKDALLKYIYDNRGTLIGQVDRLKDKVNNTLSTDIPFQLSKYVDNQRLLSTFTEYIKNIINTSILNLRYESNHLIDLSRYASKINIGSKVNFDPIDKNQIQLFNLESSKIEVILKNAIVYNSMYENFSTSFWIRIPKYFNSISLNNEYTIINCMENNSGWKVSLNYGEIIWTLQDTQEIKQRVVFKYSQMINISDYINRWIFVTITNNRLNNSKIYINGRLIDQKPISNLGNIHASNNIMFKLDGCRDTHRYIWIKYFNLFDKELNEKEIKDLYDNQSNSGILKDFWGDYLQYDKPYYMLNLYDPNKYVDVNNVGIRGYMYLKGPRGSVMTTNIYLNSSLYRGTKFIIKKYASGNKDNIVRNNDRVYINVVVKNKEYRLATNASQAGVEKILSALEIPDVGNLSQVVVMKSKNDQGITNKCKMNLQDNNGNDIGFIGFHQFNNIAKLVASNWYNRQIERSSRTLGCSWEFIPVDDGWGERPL
The target in experiment [13] is Lethal factor (Bacillus anthracis) (UniProt P15917). In words: Lethal factor protease inhibitors, Bacillus anthracis, multiplex microsphere cleavage assay, validation set (AID 588461). To be noted: flow cytometry, at 10 µM, stronger effect = higher value.
Experiment [14] is described as follows: inhibitors of fungal efflux pumps CDR1, CDR2, MDR1, pilot screen, validation compound set, multiplex, phenotypic (AID 588506;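 active means efflux inhibition above 0.42, the validation set average plus 4 SD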;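 further: Nile Red retained in cells so higher fluorescence means more efflux inhibition; 0 = negative control wells and 1 = enniatin B 25 µM full block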). The note with it: S. cerevisiae pump-expressing triplex, Nile Red efflux flow cytometry; at 10 µM; stronger effect = higher value.
For experiment [15], the target named is ATP-binding cassette sub-family B member 6 (Homo sapiens) (UniProt Q9NP58). In words: ABCB6 transporter inhibitors, pilot screen, K562-ABCB6 cells, flow cytometry, validation set (AID 588550;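 active means inhibition above the screen-wide mean plus 3 SD, about 51%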;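 further: 0% = DMSO wells and 100% = benzethonium chloride 70 µM positive control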). The note with it: K562-ABCB6 porphyrin accumulation, 1 h, at 10 µM, stronger effect = higher value.
Chain of ATP-binding cassette sub-family B member 6 (Homo sapiens) (Q9NP58 whole entry, looked up): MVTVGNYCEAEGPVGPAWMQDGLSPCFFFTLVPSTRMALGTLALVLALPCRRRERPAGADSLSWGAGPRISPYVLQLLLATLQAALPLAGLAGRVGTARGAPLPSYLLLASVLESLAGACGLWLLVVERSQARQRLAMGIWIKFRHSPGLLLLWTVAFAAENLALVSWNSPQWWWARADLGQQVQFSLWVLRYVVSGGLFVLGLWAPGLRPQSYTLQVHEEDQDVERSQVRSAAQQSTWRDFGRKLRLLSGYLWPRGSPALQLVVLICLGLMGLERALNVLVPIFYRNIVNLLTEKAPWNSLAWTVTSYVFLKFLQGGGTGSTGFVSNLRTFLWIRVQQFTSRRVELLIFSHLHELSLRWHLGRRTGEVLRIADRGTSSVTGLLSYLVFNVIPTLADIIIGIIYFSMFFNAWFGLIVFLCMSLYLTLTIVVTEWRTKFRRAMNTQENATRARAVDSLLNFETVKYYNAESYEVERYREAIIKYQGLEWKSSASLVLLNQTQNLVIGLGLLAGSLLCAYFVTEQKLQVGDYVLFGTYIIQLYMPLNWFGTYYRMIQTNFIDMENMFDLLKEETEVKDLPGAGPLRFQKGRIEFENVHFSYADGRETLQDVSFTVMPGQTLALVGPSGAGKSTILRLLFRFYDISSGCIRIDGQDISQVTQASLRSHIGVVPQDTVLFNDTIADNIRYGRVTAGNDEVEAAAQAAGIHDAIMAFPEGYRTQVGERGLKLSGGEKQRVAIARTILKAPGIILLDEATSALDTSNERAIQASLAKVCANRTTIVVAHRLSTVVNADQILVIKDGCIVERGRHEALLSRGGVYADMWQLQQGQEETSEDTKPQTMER
Experiment [16] can be described thus: promoters of myeloid differentiation in arrested cells, primary screen, cell-based, GFP/MAC1 double positive, flow cytometry, validation set (AID 588685;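 active means differentiation response of at least 50%, scaled between solvent and reference control, from cells with both markers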;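 further: compound exposure lasts four days before antibody staining and flow analysis; 0% = DMSO wells and 100% = 5 µM fulvestrant positive control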). The note with it: ER-HoxA9 marrow cells, stronger effect = higher value.
Experiment [17] deals with Botulinum neurotoxin type F light chain protease (Clostridium botulinum). In words: Botulinum neurotoxin type F light chain protease inhibition, multiplex microsphere flow cytometry, validation set (AID 588459). To be noted: multiplex microsphere protease substrate cleavage assay, at 10 µM, stronger effect = higher value.

“And” between values parts separate entries of the source, which are not always exact repeats. Identical values can stand only once. Records with an inconclusive call do not appear. The source made the active and inactive calls. Unless noted, how the calls were made is not given here.

Chain of Beta-adrenergic receptor kinase 1 (Homo sapiens) (P25098 whole entry, looked up): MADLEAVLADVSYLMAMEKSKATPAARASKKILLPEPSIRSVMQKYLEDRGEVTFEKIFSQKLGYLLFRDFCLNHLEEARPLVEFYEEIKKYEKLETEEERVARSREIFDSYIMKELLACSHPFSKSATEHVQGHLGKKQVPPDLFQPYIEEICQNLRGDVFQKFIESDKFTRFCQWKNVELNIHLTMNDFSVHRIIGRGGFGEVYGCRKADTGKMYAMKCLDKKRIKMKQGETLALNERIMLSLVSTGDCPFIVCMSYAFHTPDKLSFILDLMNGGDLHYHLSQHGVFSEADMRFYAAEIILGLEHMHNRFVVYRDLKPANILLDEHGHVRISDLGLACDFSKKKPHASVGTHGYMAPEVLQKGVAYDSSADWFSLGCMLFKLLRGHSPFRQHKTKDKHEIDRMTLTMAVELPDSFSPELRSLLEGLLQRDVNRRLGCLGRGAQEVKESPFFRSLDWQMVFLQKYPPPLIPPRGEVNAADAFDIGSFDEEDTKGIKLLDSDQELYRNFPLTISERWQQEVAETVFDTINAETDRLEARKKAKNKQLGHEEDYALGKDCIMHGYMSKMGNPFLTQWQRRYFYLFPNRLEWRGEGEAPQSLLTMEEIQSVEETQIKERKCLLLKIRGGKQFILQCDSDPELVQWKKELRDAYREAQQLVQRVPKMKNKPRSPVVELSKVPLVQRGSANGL

In the case of `O=c1[nH]c2ccccc2n1CCCN1CCC(n2c(=O)[nH]c3cc(Cl)ccc32)CC1`, in experiment [1], the percent of DMSO control GFP was 99.1% (inactive). For the same molecule, in experiment [2], the percent response of DMSO control was 91% (inactive). Further, the GFP response vs DMSO in [3] is 112% (inactive). Also, in experiment [4], the double positive events came out at 55.1%. In addition, in [4], the vesicle binding response is 240% (inactive). Also, the inhibition (as a rule, the relative decrease from the control value, in per cent) is -4.52% (inactive) in [5]; -6.83% (inactive) in experiment [9]; 1.3% (inactive) in experiment [12]; -2.2% (inactive) in experiment [13]; 2% (inactive) in experiment [15]. Besides, the superoxide response (% of plate) in experiment [6] was 114% (inactive). Further, the aptamer binding inhibition in [7] was 1% (inactive). Besides, the results for the response in [8] and in [10] were 2.71% (inactive) and -0.17% (inactive), respectively. For the same molecule, in [11], the binding (% of control) is 101% (inactive). Also, in experiment [14], the efflux inhibition (fraction of control) is -0.1 (inactive). For the same molecule, the differentiation response in experiment [16] was -34.4% (inactive).
As to `NCC1(c2ccc3c(c2)OCCO3)CCCC1`, the percent of DMSO control GFP in [1] is 98.3% (inactive). Besides, in experiment [2], the percent response of DMSO control was 97.9% (inactive). Also, the GFP response vs DMSO in [3] was 89.3% (inactive). The molecule also gave a double positive events in [4] of 60.7%. Further, in experiment [4], the vesicle binding response is 107% (inactive). In addition, the inhibition in [5] is -51.5% (inactive); in experiment [9], 6.32% (inactive); in experiment [17], 0.5% (inactive); in experiment [12], -0.6% (inactive); in experiment [13], 0.5% (inactive); in experiment [15] it was 6% (inactive). For the same molecule, the superoxide response (% of plate) in experiment [6] was 101% (inactive). Also, in [7], the aptamer binding inhibition is 1% (inactive). Besides, the response in experiment [10] was -0.06% (inactive). Also, the binding (% of control) in [11] was 98.8% (inactive). Besides, in experiment [14], the efflux inhibition (fraction of control) is 0.06 (inactive). Further, the differentiation response in [16] was 1.41% (inactive).
`CC(Cc1ccccc1)NCC(=O)Nc1cc(N(C)C)nc2ccccc12` (stereo not given): in experiment [1], the percent of DMSO control GFP is 101% (inactive). Besides, the percent response of DMSO control in experiment [2] was 93.9% (inactive). Also, the GFP response vs DMSO in experiment [3] is 105% (inactive). Also, the double positive events in [4] stood at 52.9%. The vesicle binding response in experiment [4] is 191% (inactive). The inhibition was -40.4% (inactive) in [5]; -8.4% (inactive) in [9]; 11.6% (inactive) in [17]; 6.4% (inactive) in [12]; 0.6% (inactive) in [13]; 8% (inactive) in [15]. For the same molecule, in experiment [6], the superoxide response (% of plate) is 93.7% (inactive). Further, the aptamer binding inhibition in experiment [7] was 5% (inactive). The response in experiment [10] was -1.24% (inactive). For the same molecule, the binding (% of control) in experiment [11] is 99.3% (inactive). Further, the efflux inhibition (fraction of control) in experiment [14] was -0.31 (inactive). Also, in experiment [16], the differentiation response is -18% (inactive).
For `O=C(O)CCCc1ccc(N(CCCl)CCCl)cc1`, in [1], the percent of DMSO control GFP is 101% (inactive). Besides, the percent response of DMSO control in experiment [2] is 98.8% (inactive). For the same molecule, in [3], the GFP response vs DMSO is 97.4% (inactive). For the same molecule, the double positive events in experiment [4] was 63.4%. For the same molecule, the vesicle binding response in experiment [4] was 148% (inactive). Also, the inhibition was 23.1% (inactive) in experiment [5]; 1.29% (inactive) in [9]; -4% (inactive) in experiment [17]; -2.1% (inactive) in [12]; -3.4% (inactive) in experiment [13]; 8% (inactive) in [15]. Also, the superoxide response (% of plate) in [6] is 93.9% (inactive). The aptamer binding inhibition in experiment [7] is 4% (inactive). The response in [10] is -5.67% (inactive). The binding (% of control) in experiment [11] is 105% (inactive). Besides, the efflux inhibition (fraction of control) in experiment [14] was 0.48 (active). For the same molecule, the differentiation response in experiment [16] is 17.6% (inactive).
For the molecule `C[N+]1(C)[C@@H]2CC(OC(=O)[C@H](CO)c3ccccc3)C[C@H]1[C@@H]1O[C@@H]12` (stereo not given in full), the percent of DMSO control GFP in experiment [1] was 97.8% (inactive) and 102% (inactive). The percent response of DMSO control in experiment [2] was 99.7% (inactive) and 92% (inactive). The GFP response vs DMSO in experiment [3] is 94.8% (inactive) and 112% (inactive). Further, the double positive events in experiment [4] was 62.3% and 61.3%. In experiment [4], the vesicle binding response was 109% (inactive) and 5740% (inactive). Besides, the inhibition is 12.3% (inactive) and -9.98% (inactive) in experiment [5]; 5.6% (inactive) and -2.35% (inactive) in experiment [9]; -3.5% (inactive) and 1.5% (inactive) in [17]; -1.8% (inactive) and 0.7% (inactive) in experiment [12]; -5.6% (inactive) and 13.1% (inactive) in experiment [13]; -8% (inactive) and 5% (inactive) in experiment [15]. Further, the superoxide response (% of plate) in experiment [6] was 103% (inactive) and 114% (inactive). In experiment [7], the aptamer binding inhibition was -1% (inactive) and 1% (inactive). Besides, the response was 4.9% (inactive) and -6.87% (inactive) in experiment [8]; 3.4% (inactive) and -1.88% (inactive) in experiment [10]. For the same molecule, the binding (% of control) in [11] is 99.6% (inactive) and 101% (inactive). In addition, in [16], the differentiation response was -6.03% (inactive) and -15.2% (inactive).
